Compounds with a hit are over-represented: about 2.4% of the library has one in this group of screens.
NRP1-CendR mod: modulators of CendR peptide binding to NRP-1, primary screen, biochemical, fluorescence polarization, uHTS. 360,000 tested, 0.85% active. inhibition, % at 25 µM. FAM-RPARPAR peptide binding to NRP-1. AID 602438, 2012;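 active means inhibition or corrected inhibition above about 18%, plus a signal ratio from 0.5 to 1.5, limit read from the data, passing the limit was not always enough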
Target sequence (O14786 whole entry, looked up): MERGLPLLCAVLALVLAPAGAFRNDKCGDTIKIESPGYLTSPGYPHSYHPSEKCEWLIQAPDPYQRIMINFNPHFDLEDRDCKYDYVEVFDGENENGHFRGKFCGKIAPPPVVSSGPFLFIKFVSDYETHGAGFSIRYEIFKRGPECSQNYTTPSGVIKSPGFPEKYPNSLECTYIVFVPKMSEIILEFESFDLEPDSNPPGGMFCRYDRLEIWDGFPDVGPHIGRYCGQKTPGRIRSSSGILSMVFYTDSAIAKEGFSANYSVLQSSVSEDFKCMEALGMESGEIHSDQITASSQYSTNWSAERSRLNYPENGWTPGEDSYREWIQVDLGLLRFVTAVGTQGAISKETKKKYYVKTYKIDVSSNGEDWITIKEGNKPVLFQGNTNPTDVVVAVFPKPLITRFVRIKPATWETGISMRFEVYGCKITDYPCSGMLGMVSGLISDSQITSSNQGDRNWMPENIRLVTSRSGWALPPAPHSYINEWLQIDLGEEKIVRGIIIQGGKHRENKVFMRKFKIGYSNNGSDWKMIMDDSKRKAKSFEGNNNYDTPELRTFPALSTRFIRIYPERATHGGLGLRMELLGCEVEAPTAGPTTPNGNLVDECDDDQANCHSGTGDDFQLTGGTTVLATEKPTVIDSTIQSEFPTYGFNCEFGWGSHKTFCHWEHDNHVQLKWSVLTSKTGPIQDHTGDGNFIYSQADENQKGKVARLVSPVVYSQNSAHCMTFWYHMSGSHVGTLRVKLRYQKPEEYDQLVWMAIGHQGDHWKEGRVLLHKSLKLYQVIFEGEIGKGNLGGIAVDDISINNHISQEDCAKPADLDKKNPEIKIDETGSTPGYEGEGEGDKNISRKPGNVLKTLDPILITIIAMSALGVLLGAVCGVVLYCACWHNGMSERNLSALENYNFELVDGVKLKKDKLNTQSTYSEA
A3A deaminase: APOBEC3A ssDNA deaminase inhibitors, primary screen, selectivity assay for APOBEC3G inhibitor project, biochemical, FAM/TAMRA oligo cleavage fluorescence; recombinant A3A, FAM/TAMRA ssDNA deamination fluorescence; DNA dC->dU-editing enzyme APOBEC-3A (Homo sapiens), P31941; inhibition, % at 20 µM; 330,000 tested, 0.41% active;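 active means at least 40% inhibition at 20 µM here, with at most 30% in a related deaminase screen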;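 further: plate controls were A3A with DMSO for no effect and wells lacking A3A enzyme for full effect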
ADAM10 inh: human ADAM10 inhibitors, primary screen, biochemical, QFRET, HTS; recombinant ADAM10, EDANS/DABCYL FRET peptide cleavage, 3 h; inhibition, % at 7 µM; 370,000 tested, 0.62% active;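 active means inhibition above a per-campaign cutoff equal to the mean of compounds falling between control-based bounds plus 3 SD, cut at about 20% in these data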;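 further: 0% = DMSO wells while the 100% control is not disclosed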
A3G deaminase: APOBEC3G DNA deaminase inhibitors, primary screen, biochemical, fluorescence, single-stranded DNA substrate, uHTS | DNA dC->dU-editing enzyme APOBEC-3G (Homo sapiens), Q9HC16 | recombinant A3G, ssDNA deamination FAM/TAMRA fluorescence | inhibition, % at 20 µM | 330,000 tested, 0.28% active | AID 493012, 2011;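 active means inhibition of at least 40% at 20 µM, with no more than 30% in the related APOBEC3A deaminase screen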;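 further: plate controls were DMSO wells with A3G for no effect and wells lacking A3G enzyme for full effect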
ADAM17 inh: ADAM17 inhibitors, primary screen, biochemical, QFRET | recombinant ADAM17, EDANS/DABCYL FRET peptide cleavage | 370,000 tested, 0.83% active | inhibition, % at 6.95 µM;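 active means inhibition above the mean of compounds lying between control limits plus 3 SD, set per campaign, cut at about 8.5% in these data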;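 further: 0% = DMSO-only wells as the low control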
A3G conf: APOBEC3G deaminase inhibitor retest, confirmation, biochemical, fluorescence, single-stranded DNA substrate, single concentration; shares compounds with A3G deaminase; recombinant A3G ssDNA deaminase, UDG/FAM-TAMRA fluorescence; inhibition, % at 20 µM; 890 tested, 72% active; AID 493152, 2011;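 active means inhibition reaching a set limit in any replicate at 20 µM, the limit being 80% of the first screen's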
UDG A3G counter: E. coli UDG inhibitors, confirmation, counter-screen for APOBEC3G inhibitor project, biochemical, single concentration, fluorescence, FAM/TAMRA oligo | AID 504715, 2011 | shares compounds with A3G deaminase | inhibition, % at 20 µM | 710 tested, under 10 active | UDG counterscreen;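 active means compounds giving 40% or more inhibition at 20 µM in any one of the three replicates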;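 further: plate controls were DMSO wells with UDG and oligo for no effect and DMSO wells lacking both for full effect; inhibitors lower the FAM signal released by uracil excision and alkaline cleavage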
An asterisk follows results filed as active; i = inactive; nt = no result given.

SMILES	NRP1-CendR mod	A3A deaminase	ADAM10 inh	A3G deaminase	ADAM17 inh	A3G conf	UDG A3G counter
COC(=O)N1CCc2c(sc(NC(=O)C3COc4ccccc4O3)c2C(N)=O)C1 (centres undefined)	8	2	-14	50*	-5	21*	-4
COc1ccccc1OCC(=O)Nc1oc(-c2ccccc2)c(-c2ccccc2)c1C#N	14	2	4	-5	3	nt	nt
S=c1[nH]nc(-c2ccco2)n1/N=C/c1ccc(Cl)c(Cl)c1	3	-5	-4	44*	3	-1	-2
C[C@@H]1CN(c2ccc(N3CCN(C(=O)OC(C)(C)C)C[C@@H]3C)cc2C#N)CCN1Cc1ccccc1	nt	nt	-57	nt	-11	nt	nt
O=C(NCc1ccccc1)[C@@H]1CCCN1C(=O)[C@H]1CCCN1C(=O)C1CCCCC1	nt	nt	2	nt	0	nt	nt
CCN(CC)C(=O)[C@H]1C[C@@H]2[C@H](C[C@@H](c3ccccc3)[C@H]1C)N(c1ccc(F)cc1)C(=O)N2C/C=C(\C)CCC=C(C)C	nt	nt	-10	nt	1	nt	nt
Cc1c(O)cc2c(c1O)C(=O)CC(c1ccc(O)cc1)O2 (centres undefined)	-5	29	-3	56*	1	69*	nt
Cc1ccc(/C=N/n2c(-c3ccco3)n[nH]c2=S)cc1	-8	-4	4	40*	-2	66*	-1
COC(=O)[C@]12C[C@H](CC(=O)N3CCN(C(=O)C4CC4)CC3)C(=O)N(Cc3ccccc3)C1=C[C@H](C1CCCC1)O[C@@H]2C	nt	nt	3	nt	-2	nt	nt
CCc1cc(Cn2nc(-c3ccccc3)cc2C(=O)NCc2cccc(C(F)(F)F)c2)on1	0	0	-4	-11	-2	nt	nt
COc1ccc(OC)c2c1C(=O)c1ccccc1C2=O	nt	-4	-1	56*	-1	-11	-2
Cc1cccc(C(C(C(=O)c2ccccc2)N2CCOCC2)N2CCOCC2)c1 (centres undefined)	2	nt	-1	nt	-2	nt	nt
O=C(c1cccc(Br)c1)N1CCC(Oc2cccnc2)CC1	nt	nt	5	nt	0	nt	nt
Cc1ccn2c(C(=O)c3ccc(Cl)cc3)cnc2c1	-5	3	4	46*	5	6	nt
CCn1c(-c2cccc(Br)c2)n[nH]c1=S	-2	1	-3	47*	-2	63*	3
CC(C)(C)C1=Nn2c(nnc2-c2n[nH]c3c2CCC3)SC1	6	-3	-7	49*	-5	71*	-7
O=C(Cc1ccccc1)NCCn1ccc2ccccc21	2	-1	-4	0	0	nt	nt
COc1ccc(N=c2ssnc2Cl)cc1	3	5	nt	70*	nt	79*	3
CCc1n[nH]c(=S)n1/N=C/c1ccc(N(CC)CC)cc1	7	-7	7	47*	-20	48*	1
O=C(NC1CCCCN(Cc2cccc(Cl)c2)C1=O)c1cccc([N+](=O)[O-])c1 (centres undefined)	nt	nt	3	nt	2	nt	nt
Cc1cc(-c2n[nH]c(=S)n2/N=C/c2cccc(O)c2)n[nH]1	2	-1	2	49*	-7	82*	-4
Cc1ccc(-n2c(SCc3cccc(F)c3)nc3ccccc3c2=O)cc1	nt	nt	-7	nt	-3	nt	nt
Cn1cccc1/C=N/n1c(-c2ccco2)n[nH]c1=S	-8	-4	0	44*	-1	80*	-3
Cc1cccc(C(=O)NNC(=O)c2ccc(F)cc2)c1	13	2	5	1	-6	nt	nt
c1csc(-c2nn3c(Cn4nnc5ccccc54)nnc3s2)c1	5	2	0	-3	-3	nt	nt
